Source: PubChem BioAssay
Compounds with a hit are over-represented: about 2.8% of the library has one in this group of screens.
SNCA expr inhib – SNCA gene expression inhibition. HEK-293 SNCA-luciferase knock-in, luminescence, 24 h. Potency, µM (top dose mostly 57.2 µM), for the others: at the top dose activity change, negative = inhibition, hits mostly inhibitors. 0.17% of 140,000 active. AID 1671194;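 also: potency is read from the fitted curve at half-maximal effect; plate controls were DMSO cells for no effect and cell-free wells for full effect; nearly all actives have a fitted effect of over 45% in size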
HEK293 viab – cell viability loss counter-screen | HEK-293-SNCA-luc viability, GF-AFC fluorescence, 24 h | 0.12% of 150,000 active | Potency, µM (highest dose often 57.1 µM), for inactives: at the top dose activity change, negative = cytotoxicity, most hits filed as cytotoxic | AID 1671193;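 also: potency is read from the fitted curve at half-maximal effect; 0% = DMSO-treated cells and -100% = medium-only wells without cells; nearly all actives have a fitted effect of over 30% in size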
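HEK-293-SNCA-luc cells (1500/well) plated 24 h, then exposed 24 h to a dilution series; GF-AFC added 30 min at 37C, fluorescence 405/540 nm; normalised to medium-only and DMSO wells, Hill fit.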
KDM5B inhibitor – inhibitors of human KDM5B histone demethylase; Q9UGL1; KDM5B demethylase, FDH-coupled NADH fluorescence (FDH is formaldehyde dehydrogenase); Potency, µM (series often up to 57.7 µM), most hits filed as inhibitors; 2.6% of 220,000 active; AID 1347165; also: potency is read from the fitted curve at half-maximal effect; 0% is about no effect; nearly all actives have a fitted effect of over 70% in size
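Coupled FDH/NAD⁺ fluorescence readout. KDM5BΔAP 200 nM final; compound titration, 10 min RT preincubation; substrate mix 12.5 µM H3K4me3, 25 µM 2-OG, 50 µM Fe(II), 100 µM ascorbate, 0.25 mM NAD⁺, 0.25 U/mL FDH; ΔRFU over 30 min.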
IP6K1 inhibitor – inhibitors of human IP6K1 | AID 1645851 | 0.81% of 140,000 active | Q92551 | activity change, % (series mostly up to about 58 µM) | IP6K1 kinase, ADP-Glo luminescence, 2 h; active compounds read low; in the data active = activity change below about -25%; also: % is scaled to controls: 0 for no effect and ±100 for the full control effect
Target sequence (Q92551 whole entry, looked up): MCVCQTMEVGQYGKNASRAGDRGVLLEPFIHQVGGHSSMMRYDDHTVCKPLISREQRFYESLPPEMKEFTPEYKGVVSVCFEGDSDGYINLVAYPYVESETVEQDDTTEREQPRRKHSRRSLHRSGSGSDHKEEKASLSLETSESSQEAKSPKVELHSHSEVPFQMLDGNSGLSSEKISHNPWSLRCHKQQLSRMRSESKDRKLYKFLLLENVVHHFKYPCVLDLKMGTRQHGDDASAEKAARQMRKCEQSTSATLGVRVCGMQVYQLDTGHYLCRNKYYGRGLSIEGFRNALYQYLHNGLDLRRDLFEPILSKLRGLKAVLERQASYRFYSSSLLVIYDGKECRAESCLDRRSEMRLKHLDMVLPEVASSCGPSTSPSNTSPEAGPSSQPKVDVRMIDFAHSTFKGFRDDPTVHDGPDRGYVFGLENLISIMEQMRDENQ
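ADP-Glo luminescence measures ADP made by human IP6K1 during a 2 h RT reaction with ATP/IP6 (mix at 1.3 mM/130 uM); top library doses 57.5 and 19.1 uM final.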
Numbers without * were called inactive; i = inactive; ? = inconclusive; . = not tested or not shown; [ ] = dose if it differs, or a comment. Unless noted, calls follow the shape of the dose curve; as a rule, active = well fitted curve in the direction sought with a large enough effect; inconclusive = small, poorly fitted or top-dose-only effect, or another doubt; inactive = no such curve, though single readings can be large; an effect the other way counts as inactive or inconclusive.

SMILES | SNCA expr inhib | HEK293 viab | KDM5B inhibitor | IP6K1 inhibitor
CC(C)C[C@H](CO)NC(=O)C[C@@H]1c2nc(-c3cccnc3)sc2C[C@@H]2[C@](C)(CO)[C@H](O)CC[C@]21C | 6.0% | -5.1% | 31.6µM* | -11.9
CC(C)CNC(=O)c1nc(-c2ccc(Cl)cc2)c2cnccn12 | -8.1%[87.6 µM] | 8.9%[87.6 µM] | ? | 10.1
COc1cc(N2CCC(N(C)C)CC2)ccc1Nc1ncc(Cl)c(Nc2ccccc2P(C)(C)=O)n1 | 8.55µM* | ? | . | -3.8
O=C(c1ccccc1)N1CCCC2(C1)Nc1cccnc1NC2=NCc1ccccc1 (stereo not drawn) | 2.6% | -6.0% | 28.2µM* | 0.0
CCOc1ccc(-c2cc3c(=O)n(CCNC(=O)c4ccccc4)ccn3n2)cc1 | 41.3% | -1.7% | i | -1.5
Cc1ccc(NC(=O)Cn2cnnc2C#N)cc1C | . | . | i | .
CCOCC(=O)N1CCC(Nc2cccn3ncnc23)CC1 | -1.6% | 5.2% | 15.8µM* | 6.8
CN(C)C(=O)c1ccc2ccnn2c1 | 1.7%[87.6 µM] | 6.8%[87.6 µM] | 31.6µM* | 6.4
O=C(Cn1ccn2nc(-c3ccc(F)cc3)c(CO)c2c1=O)Nc1ccccc1Cl | -7.2% | 1.7% | 28.2µM* | 2.6
Cc1noc(-c2ccc3c(c2)OCO3)c1C(=O)NCc1ccccc1 | 8.8% | 13.4% | 28.2µM* | 1.6
O=C(Nc1ccccc1Br)N1CCN(S(=O)(=O)c2ccccc2)CC1 | . | . | i | .
CCOC(=O)[C@@H]1CN(C(=O)CC(C)(C)C)[C@H]2c3cccc(C)c3O[C@@H]12 | . | . | . | 8.5
Nc1ccc2ncnc(N3CCCC3)c2c1 | -18.7% | 6.1% | 28.2µM* | 6.0
CCc1ccc(C(=O)COC(=O)COc2ccc(Cl)c(C)c2)cc1 | . | . | i | .
O=C(COc1ccc(Br)cc1)NCc1ccc(-c2nn3cnnc3s2)cc1 | . | . | i | .
CCOc1ccc(Cc2nc(-c3c(C)nc4ccccn34)cs2)cc1 | . | 11.9µM* | . | -0.6
C=C(C)Cn1c(NCCCOCC)nc2c1c(=O)[nH]c(=O)n2C | . | . | i | .
Cc1ccccc1NCc1nc2c(n1Cc1ccccc1)C(=O)N(CCOc1ccccc1)CCN2 | -15.6% | -10.7% | i | 4.2
COc1ccc(-c2cc(N3CCCN(C(=O)c4cccc5[nH]ccc45)CC3)n[nH]2)cc1 | 27.0% | -7.8% | 28.2µM* | 12.5
NC(=O)c1cccc(-c2cc3c(cn2)CN(Cc2ccncc2)CCN3)c1 | 7.1%[87.6 µM] | 6.2%[87.6 µM] | ? | 12.1
COc1ccc(-c2cc3c(=O)n(CCNC(=O)Cc4cccs4)ccn3n2)cc1 | 5.0% | -8.3% | ? | 4.5
Cn1cc(CN2CCc3ccccc32)ccc1=O | 6.7% | ? | 10µM* | -4.0
Cc1cccc(C(=O)N[C@@H](C)C(=O)N2CCN(c3ncccn3)CC2)c1 | . | . | i | .
COCCNC(=O)c1ccc2c(c1)N(C)C(CC(=O)N1CCC(O)CC1)CO2 (stereo not drawn) | 13.0% | 6.9% | 28.2µM* | -9.8
Cc1cccc(-c2nocc2CCC(=O)N2CCN(c3cccc(C)c3)CC2)c1 | 5.8% | -8.0% | i | 10.9
SMILES | SNCA expr inhib | HEK293 viab | KDM5B inhibitor | IP6K1 inhibitor
FC(F)(F)c1ccccc1CNCc1ccccc1Cl | . | . | i | .
Cc1cc(C)c(CNC(=O)c2cc(-c3ccccc3)cc3c2OCCN3C)c(=O)[nH]1 | -14.5%[87.6 µM] | 3.6%[87.6 µM] | 31.6µM* | 1.1
COC(=O)c1ccc(C2CC(=O)Nc3sc(C(=O)Nc4cccc(C(F)(F)F)c4)c(C)c32)cc1 (stereo not drawn) | . | . | i | .
CCNC(=O)NC(=O)COC(=O)c1sccc1C | . | . | i | .
CN(C)CCNC(=O)c1ccc2c(c1)C1(CCN(CC3CC3)C1)CN2Cc1ccccc1 (stereo not drawn) | ? | -23.0%[87.6 µM] | 35.5µM* | -3.5
CC(C)(Oc1nn(CC2CCOCC2)c2ccccc12)C(=O)NCc1ccncc1 | -2.5%[87.6 µM] | 0.4%[87.6 µM] | i | -6.2
CSc1ccc(Cl)c(C(=O)Oc2ccc(C)c(C)c2)c1 | . | . | i | .
Cn1nc(C2CCCN2)c2c(C(=O)NCC(F)(F)F)cc(C3CC3)nc21 (stereo not drawn) | 26.5% | 12.6% | 79.4µM* | -4.2
CCc1noc(-c2cn(C3CCN(C(=O)c4cccc5[nH]ccc45)CC3)nn2)n1 | 21.4% | 5.4% | 31.6µM* | 44.1
CC(NC(=O)c1ccc(-c2ccc(N3CCCCCC3)nc2)cc1)c1cccnc1 (stereo not drawn) | ? | ? | i | -1.7
CN(C(=O)Cn1c(=O)n(Cc2ccc3c(c2)OCO3)c(=O)c2sccc21)C1CCCCC1 | . | . | i | .
Cc1noc2c(-c3cccnc3N(C)C)cc(-c3ccccc3)nc12 | 12.6%[87.6 µM] | 9.9%[87.6 µM] | 31.6µM* | -19.1
O=c1[nH]c(CSc2nnc(-c3ccccc3F)n2C2CC2)nc2ccc(Cl)cc12 | . | . | i | .
COc1cccc(-c2ncc(CNC(=O)[C@H]3CC[C@@H](N)C3)s2)c1 | 37.1% | 6.1% | 25.1µM* | 23.3
COc1ccccc1NC(=O)CSc1nnc(C)n1-n1cccc1 | . | . | i | .
COCc1nc2nc(-c3ccccc3)c(-c3ccnc(OC)c3)cc2n1C | -16.3%[87.6 µM] | 4.2%[87.6 µM] | i | 7.0
Cc1c(Cl)cccc1NC(=O)c1noc2c1CC(C)CC2 (stereo not drawn) | . | . | i | .
N#Cc1cccnc1N1CC[C@@H](N2CCC(O)CC2)[C@H](O)C1 | 21.5% | 2.6% | 25.1µM* | -2.4
CCN(CCOc1ccc(F)cc1)C(=O)c1cnc(NC(C)C)nc1 | 1.4% | 1.8% | 28.2µM* | -2.7
CCOc1cc2ccccc2cc1C(=O)Nc1ccc2oc(C)nc2c1 | . | . | i | .
OC1CN(Cc2ccc(-c3cnc4c(OCc5ccccc5)nccn34)cc2)C1 | 69.9%[87.6 µM] | -9.9%[87.6 µM] | 31.6µM* | 5.3
CC(C)c1nc2c(c(-c3ccc(O)cc3)n1)CN(Cc1ccc(OC(F)(F)F)cc1)CC2 | -14.5% | 7.1% | 17.8µM* | 1.5
Cc1nn(CC(=O)NCC2CCCO2)c(=O)c2nc(-c3ccccc3)sc12 (stereo not drawn) | 0.9% | 3.4% | 31.6µM* | 0.9
Cn1c2c(c3cc(F)ccc31)CN(C(=O)Nc1cccc(F)c1)CC2 | 58.0% | -12.2% | ? | -3.7
Cc1cn2nc(C(=O)NCc3ccccc3F)cc2c(N2CCCC2)n1 | -29.4% | 3.3% | 25.1µM* | 0.0
